Measured values: paper PMC7862700, “An all-to-all approach to the identification of sequence-specific readers for epigenetic DNA modifications on cytosine”

Legend:
Assay in all cases: DAPPL (digital affinity profiling via proximity ligation, sequencing); 10 mM Tris-HCl pH 7.5, 50 mM NaCl, 1 mM DTT, 4% glycerol, room temperature, 30 min; GST-TFs on glutathione beads, 16-mer random dsDNA library, 0.1% formaldehyde crosslink after washing; high values mean tight binding
Settings in all cases: protein: recombinant; tags: N-terminal GST; dsDNA, one strand shown
FLI1 = biological target: T1, FLI1 (Homo sapiens, UniProt Q01543 1-452)
T1 sequence: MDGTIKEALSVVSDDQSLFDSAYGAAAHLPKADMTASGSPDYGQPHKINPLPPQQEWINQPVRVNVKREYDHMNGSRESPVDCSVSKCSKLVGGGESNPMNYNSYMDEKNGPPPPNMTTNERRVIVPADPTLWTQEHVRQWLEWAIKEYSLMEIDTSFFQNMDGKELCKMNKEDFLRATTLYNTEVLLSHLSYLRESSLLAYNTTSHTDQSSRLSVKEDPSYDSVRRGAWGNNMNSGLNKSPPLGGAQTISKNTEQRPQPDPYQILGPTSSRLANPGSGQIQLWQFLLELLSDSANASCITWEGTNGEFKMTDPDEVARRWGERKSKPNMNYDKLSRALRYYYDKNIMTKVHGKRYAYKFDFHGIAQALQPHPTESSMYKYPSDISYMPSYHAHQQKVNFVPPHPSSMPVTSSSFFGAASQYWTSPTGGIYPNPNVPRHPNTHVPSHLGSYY
Procedure, shortened: (§1)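 Human transcription factors fused to GST were expressed in yeast, captured on glutathione beads, given DNA barcodes and pooled with a GST-only negative control. Pools were incubated with 200 nmole of a 16-mer random double-stranded DNA library in Tris/NaCl/DTT/glycerol buffer at room temperature for 30 min. They were then washed, crosslinked with 0.1% formaldehyde, proximity-ligated (BsaI/T4 ligase, 1 h, 37 °C), PCR-amplified and sequenced on an Illumina NextSeq500. Binding signal is each 6-mer's read frequency for a factor divided by its frequency for the GST control.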

ELK1 = biological target: T2, ELK1 (Homo sapiens, UniProt P19419 1-428)
T2 sequence: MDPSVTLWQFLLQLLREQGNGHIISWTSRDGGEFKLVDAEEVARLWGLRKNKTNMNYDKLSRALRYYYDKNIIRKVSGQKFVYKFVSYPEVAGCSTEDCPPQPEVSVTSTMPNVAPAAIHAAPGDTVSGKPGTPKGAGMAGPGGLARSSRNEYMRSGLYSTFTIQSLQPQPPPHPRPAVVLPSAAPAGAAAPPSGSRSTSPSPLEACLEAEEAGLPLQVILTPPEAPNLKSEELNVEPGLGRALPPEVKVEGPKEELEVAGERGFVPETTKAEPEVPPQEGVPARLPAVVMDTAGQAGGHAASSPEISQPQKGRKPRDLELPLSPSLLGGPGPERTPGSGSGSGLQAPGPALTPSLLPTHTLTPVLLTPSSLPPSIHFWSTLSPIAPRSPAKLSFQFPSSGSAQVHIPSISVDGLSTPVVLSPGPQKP
Procedure, shortened: as §1

GABPA = biological target: T3, GABPA (Homo sapiens, UniProt Q06546 1-454)
T3 sequence: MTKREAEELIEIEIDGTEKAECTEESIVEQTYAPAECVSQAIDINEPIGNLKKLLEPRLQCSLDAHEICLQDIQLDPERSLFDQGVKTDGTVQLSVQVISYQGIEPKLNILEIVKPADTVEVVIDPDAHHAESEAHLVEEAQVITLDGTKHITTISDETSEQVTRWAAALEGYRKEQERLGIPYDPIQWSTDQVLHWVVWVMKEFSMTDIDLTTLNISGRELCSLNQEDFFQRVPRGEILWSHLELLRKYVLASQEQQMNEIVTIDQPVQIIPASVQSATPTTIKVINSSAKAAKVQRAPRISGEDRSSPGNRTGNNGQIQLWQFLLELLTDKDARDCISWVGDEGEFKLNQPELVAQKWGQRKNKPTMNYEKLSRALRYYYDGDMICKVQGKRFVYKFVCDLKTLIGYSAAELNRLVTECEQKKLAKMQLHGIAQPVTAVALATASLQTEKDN
Procedure, shortened: as §1

ERG = biological target: T4, ERG (Homo sapiens, UniProt P11308 1-479)
T4 sequence: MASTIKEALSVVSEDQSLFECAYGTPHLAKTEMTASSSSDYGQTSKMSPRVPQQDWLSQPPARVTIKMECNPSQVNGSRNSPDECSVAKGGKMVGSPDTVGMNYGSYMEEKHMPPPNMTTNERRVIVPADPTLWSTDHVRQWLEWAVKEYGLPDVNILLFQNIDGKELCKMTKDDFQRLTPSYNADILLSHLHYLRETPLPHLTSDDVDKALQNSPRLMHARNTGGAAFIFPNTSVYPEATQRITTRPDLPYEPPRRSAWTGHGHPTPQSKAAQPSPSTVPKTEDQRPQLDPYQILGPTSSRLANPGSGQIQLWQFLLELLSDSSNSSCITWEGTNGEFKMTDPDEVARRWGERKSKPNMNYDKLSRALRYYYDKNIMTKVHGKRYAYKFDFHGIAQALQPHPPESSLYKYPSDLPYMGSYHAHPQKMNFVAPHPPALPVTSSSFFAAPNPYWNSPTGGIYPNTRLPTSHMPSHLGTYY
Procedure, shortened: as §1

ELF1 = ELF1 (Homo sapiens, UniProt P32519 1-619)
ELF1, sequence (P32519 whole entry): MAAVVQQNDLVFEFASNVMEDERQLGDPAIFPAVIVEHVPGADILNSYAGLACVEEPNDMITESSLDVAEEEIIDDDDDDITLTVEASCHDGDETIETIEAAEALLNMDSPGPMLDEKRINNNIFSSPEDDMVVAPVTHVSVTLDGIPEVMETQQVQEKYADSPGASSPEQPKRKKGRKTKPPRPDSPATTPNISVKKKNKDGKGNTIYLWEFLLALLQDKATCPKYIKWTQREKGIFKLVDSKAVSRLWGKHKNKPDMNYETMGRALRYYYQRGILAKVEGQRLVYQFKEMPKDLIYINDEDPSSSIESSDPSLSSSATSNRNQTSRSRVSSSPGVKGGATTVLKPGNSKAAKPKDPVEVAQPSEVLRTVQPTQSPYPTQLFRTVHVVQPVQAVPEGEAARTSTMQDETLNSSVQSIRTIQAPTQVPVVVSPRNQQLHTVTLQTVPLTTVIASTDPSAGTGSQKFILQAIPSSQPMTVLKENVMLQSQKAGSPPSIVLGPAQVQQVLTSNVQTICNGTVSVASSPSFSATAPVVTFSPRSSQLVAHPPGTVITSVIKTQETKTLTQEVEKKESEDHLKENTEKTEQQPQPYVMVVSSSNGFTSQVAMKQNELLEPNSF
Procedure, shortened: as §1

EHF = biological target: T5, EHF (Homo sapiens, UniProt Q9NZC4 1-300)
T5 sequence: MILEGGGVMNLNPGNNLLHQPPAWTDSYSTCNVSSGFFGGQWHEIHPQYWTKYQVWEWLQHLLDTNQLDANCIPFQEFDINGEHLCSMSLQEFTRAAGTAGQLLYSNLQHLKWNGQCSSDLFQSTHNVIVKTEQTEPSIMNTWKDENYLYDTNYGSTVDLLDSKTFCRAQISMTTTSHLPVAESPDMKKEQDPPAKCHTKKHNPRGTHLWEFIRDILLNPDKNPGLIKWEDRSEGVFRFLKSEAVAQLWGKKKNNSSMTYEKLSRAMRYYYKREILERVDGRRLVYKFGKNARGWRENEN
Procedure, shortened: as §1

SPI1 = SPI1 (Homo sapiens, UniProt P17947 1-270)
Procedure, shortened: as §1

SPIB = SPIB (Homo sapiens, UniProt Q01892 1-262)
SPIB, sequence (Q01892 whole entry): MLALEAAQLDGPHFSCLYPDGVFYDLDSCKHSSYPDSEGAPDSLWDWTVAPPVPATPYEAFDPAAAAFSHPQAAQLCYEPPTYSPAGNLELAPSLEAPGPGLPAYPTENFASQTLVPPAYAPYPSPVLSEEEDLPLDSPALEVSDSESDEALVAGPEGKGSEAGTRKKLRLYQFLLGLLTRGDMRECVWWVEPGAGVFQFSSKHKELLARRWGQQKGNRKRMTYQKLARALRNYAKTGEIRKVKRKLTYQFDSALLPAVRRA
Procedure, shortened: as §1

ELK3 = biological target: T6, ELK3 (Homo sapiens, UniProt P41970 1-407)
T6 sequence: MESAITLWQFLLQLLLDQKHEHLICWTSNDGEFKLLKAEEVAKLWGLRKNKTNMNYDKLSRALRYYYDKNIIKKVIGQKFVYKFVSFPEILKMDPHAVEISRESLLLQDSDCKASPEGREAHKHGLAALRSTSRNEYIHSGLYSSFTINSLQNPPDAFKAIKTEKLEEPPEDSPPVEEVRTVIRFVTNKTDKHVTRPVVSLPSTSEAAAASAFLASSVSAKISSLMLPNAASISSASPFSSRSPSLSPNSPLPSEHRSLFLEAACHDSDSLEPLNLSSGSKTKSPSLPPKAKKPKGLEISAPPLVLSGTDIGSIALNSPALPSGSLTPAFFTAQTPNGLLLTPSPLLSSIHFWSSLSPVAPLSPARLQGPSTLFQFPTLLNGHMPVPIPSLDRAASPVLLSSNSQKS
Procedure, shortened: as §1

CTTTGC
binding signal (FLI1): 1.4 fold enrichment (6-mer frequency, TF over GST control)
binding signal (ELK1): 1.29 fold enrichment (6-mer frequency, TF over GST control)
binding signal (GABPA): 1.39 fold enrichment (6-mer frequency, TF over GST control)
binding signal (ERG): 1.46 fold enrichment (6-mer frequency, TF over GST control)
binding signal (ELF1): 1.32 fold enrichment (6-mer frequency, TF over GST control)
binding signal (EHF): 1.32 fold enrichment (6-mer frequency, TF over GST control)
binding signal (SPI1): 1.21 fold enrichment (6-mer frequency, TF over GST control)
binding signal (SPIB): 1.32 fold enrichment (6-mer frequency, TF over GST control)
binding signal (ELK3): 1.33 fold enrichment (6-mer frequency, TF over GST control)
